Source: the supplement of paper PMC11417369
Over roughly 25,000 sequences, “ln(normalized median fluorescence intensity)” has its median near 9.3; the highest 2% begin near 10. What follows is part of a selection rich in the highest values, with near analogues and random picks from the rest.

tested on: PF3D7_0420300 AP2 domain 1 (GST-tagged); assay: gcPBM binding intensity (ln(normalized median fluorescence intensity)); higher = stronger DNA binding
Summary of the method: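 Using an Agilent 4 × 180k array, primer-extended double-stranded 36-bp intergenic genomic probes and negative controls were exposed for 1 h to GST-fused P. falciparum DNA-binding domains expressed in E. coli. Binding was carried out in 1× PBS with 1% milk, 0.2 mg/ml BSA, 0.5% salmon testes DNA and 0.03% Triton X-100, and protein was detected with Alexa488 anti-GST antibody and a 488 nm scan. Binding intensity is the highest Masliner-normalised natural-log median intensity across replicate spots of either probe orientation.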

Sequence	gcPBM binding intensity (ln)
CATACCTATAGACACACACACACACGCACGCACAAA [CACACA_site6374]	10.2
AAATAAAATAAAATAAAATAAAATTCTTTGATACCT [TGCATGCA_negctrl_site604]	9.16
TTTTTTTTTTATTTTGCACACTTCTAATTTAGTTCT [CACACA_site5828]	9.45
AATTCATTATATATACGTACATATTTCTGTATAAAA [XGTACX_site6371]	9.24
AAATAAATAAAAAACACACACAAATAAATAAATATA [CACACA_site2249]	10.1
AAGGGGTAAAGAAAAACACACAAAAAATAAAAATAT [CACACA_site361]	9.65
TTATATTCTAGAGACACATGCGATTTTTTATTTTAT [TGCATGCA_site649]	9.42
ATTTTTATTTTATATACACACAATAATAATATAATA [CACACA_site4015]	9.39
AAAAAACAGACATACACACACACACCCATATATATA [CACACA_site3392]	10.2
ATAATACCCAAGCACACACACACACCGATATATATA [CACACA_site8344]	10.4
AACACCCATGGACACACACACATATATATATATATA [CACACA_site5809]	9.92
TATATATTAAACTTTGCACACATAATTTAACTACAA [CACACA_site3440]	9.4
AAAGAAAAAAAAAACACACACACACGCATTCAATAT [CACACA_site6169]	10.1
AAAAAAAAAAAAAACACACACACACGCAAATACATA [CACACA_site6474]	10.2
TGGTAATACACATACACACACACATACACATATATA [CACACA_site7312]	10.2
AAAAAAAACACGCGCACACACACACCCACAGACACA [CACACA_site5253]	9.92
TTTTGTCTTATATGTTGTACAACGTAAACAAAAAAA [XGTACX_site4412]	8.84
ATTAAACCGTGGGAGCACACACACACACACACACAT [TGCATGCA_negctrl_site72]	10.8
CGAACAAACAAATAAACACACAAAAAAAAATATATA [CACACA_site1825]	9.61
TATATAAAGATATATACACACAAAAAAAAAAAAAAA [CACACA_site6778]	9.32
TATTTTTATATAATGTGTACTTATACCTTATTTTTT [XGTACX_site1658]	9.3
ATCAACAAAACATACACACACATATAGATTTATATA [CACACA_site7415]	10
ATATATATTTTATACGCATGTAATTATTATGTGGTC [TGCATGCA_site45]	9.29

Sequence	gcPBM binding intensity (ln)
GTTTAACTGTTTTATACACACAATGTATCCAATAAA [CACACA_site5612]	9.49
TAATTTTCTTTTTATCGTTTTTTTTTTTTTTTTTTT [XGTACX_negctrl_site432]	9.02
TTTATATTATTTTAAACATGCACAAGTATAATTTAT [TGCATGCA_site233]	8.97
AATGCCTTGTTGAGGTGTACTGAATGTTATTTTAAT [XGTACX_site3255]	9.19
AAAAAAAAGAAACACACACACATACACATAAATATA [CACACA_site3807]	10.1
AACTTGTATATATACACACACACACTGTCTTTTTTT [CACACA_site1963]	10.2
CACCCATAGAAACACACACACGCATAAAAAAAAAAA [CACACA_site1513]	9.71
AAAAATTATAGAAAAGTGCAATACATGTTACACCAT	9.28
ACCTATTTCAAACACACACACACACTAGCAAACATA [CACACA_site4695]	10.3
CGTTTTCTATATCATTGTACATATTCATGTGTAAAT [XGTACX_site2741]	9.24
TAAAAAGGAAAACACACACACACATATATATATATA [CACACA_site3588]	9.9
TTAATTAGAAATCATACACACATATAAATAAATATA [CACACA_site6225]	9.6
AATGGCAAAATAGGCACACACACATATACAGATATA [CACACA_site4726]	10.1
ATAATTTAAAAACATTGTACATTAATATATATGTAT [XGTACX_site8970]	9.12
ATATAATAAAATGACACACGCATATATATATATATA [CACACA_site2789]	9.33
TGGTAATACCCATACACACACACATACACATATATA [CACACA_site8877]	10.1
AAGCACAAAAAATACACACACAAAAAATAAAAAAAG [CACACA_site1840]	10.1
CAAGCACCCAGACACACACACACACCCACACCCACA [CACACA_site369]	10.2
TACATACAGAAACACACACACACATATATATATATA [CACACA_site2919]	10
TGGCATATATATAAATGTACTTTCTTTCTATCTGTT [XGTACX_site8483]	9.34
GGGAGAAATTTATACATACACACATATATATATTAT [CACACA_site4039]	9.62
AAAAAAAAAACAAATGCATGTAATATAAGAATTACA [TGCATGCA_site908]	9.27
ATATAAAATAGACACGCACACAAAAAAAAAAAAAAA [CACACA_site3522]	9.5

Sequence	gcPBM binding intensity (ln)
TATATATAGAAACACACACACACATATATATATATA [CACACA_site4116]	9.96
TACCTATACAGACACACACACACACGCCCACAAAAA [CACACA_site6375]	10.3
TTTCTTATTTTTTTCACACACTAAACATTTCAAATG [CACACA_site5259]	9.35
AGAATAAAAAGGAACACACACACACCCATATATATA [CACACA_site3590]	10.1
ATATAACAGAAACACACACACATATATATATATTAT [CACACA_site4140]	10.2
AAATTTGGCAGACACACACACACACGCACACGCACA [CACACA_site6423]	10.3
CATACACCCAGACACACACACATATATATATATATA [CACACA_site634]	9.94
CTCAACAAAATATGAGTGCATTGTTATTACATATAT	9.32
ACCAAAAAAAAAAAAAAAAAAATATACATATATATA [GTGCAC_negctrl_site582]	9.05
TATTGCCCTTGACACACACACATATAAATAAATATA [CACACA_site7220]	9.84
TATACGCAGAAACACACACACATACACCCACATACA [CACACA_site1723]	10
ATCAAGCACGAACACACACACACACGCACGCCCACA [CACACA_site6308]	10.2
TATATAAATAAACACACACACACCTTATAATTATTA [CACACA_site9345]	9.93
TATTTATTAAGACACACACACACACGCACAAAATAA [CACACA_site6254]	10.2
GGAAACAAAAAATATATACACACTAATCATAAAAAA [CACACA_site7890]	9.52
AGCACGCACAGACACACACACATATTTATATTTATA [CACACA_site6291]	9.94
AATAAACATAAATACACACACAAAAAAAAAAACATA [CACACA_site4396]	10.3
CATACACCCCAACACACACACACACCCATATATAAT [CACACA_site8097]	10.4
AAAAAAAACAGACACACACACATTCAATATAAAACA [CACACA_site41]	10.2
TATATATATATATTATGTACTCATTTATTATCTTTT [XGTACX_site8051]	9.36
TTAAAACCAAAACACAGTACATATATATATATATAT [XGTACX_site5668]	9.4
ATAATGTGTTAGGCGTGTACACAATTGTATGGTTTA [XGTACX_site2377]	9.45
TACAGACAGAAATGCACACACATATTTATATTTATA [CACACA_site7139]	9.75

Sequence	gcPBM binding intensity (ln)
AAACTTGTAAGAAACACACACACACCCATATATATA [CACACA_site797]	10.1
TCTTTTTTTACTTTCTTTTTTTTTTTTTTTTTTTTT [XGTACX_negctrl_site610]	9.11
AGAAAGATGCAAGAAACATGCAAAAAAAAAATTTCT [TGCATGCA_site725]	9.15
TACACGCATGGACACACACACACACCCATATATATA [CACACA_site4522]	10.2
TTTTTATATTTTATTAGTACTTATTATATATATAAT [XGTACX_site4900]	9.26
TAAATAAATTTATACACACACACACCCATATATATA [CACACA_site849]	10.2
CATATACATAAACACACACACACATAAATAAATATA [CACACA_site4864]	10.2
ATTTTCTTTTCCATAGTGCAATATAATTATCCATCA [GTGCAC_site9547]	9.29
TACACAAATATATACATACACACATATATACGCATA [CACACA_site394]	9.79
AAAAAAAACAAATACACACGCACACCGAAAAAAAAA [CACACA_site803]	10
TTCGGAAAAATTAAAGCACACAAAAAAAAATAAAAA [CACACA_site8296]	9.45
AAGTAATTTGTTGACACACACACACGCATACCTATA [CACACA_site7140]	10.2
CATATATAGATATATACACACATACATACATACATA [CACACA_site7748]	9.59
CATATACAGAAACACACACACACATAAATAAATATA [CACACA_site1343]	10.3
TATATATATATATATGGTACAGTTTATGCCTTTTAA [XGTACX_site6695]	9.14
AAAAAAAAAAAAAACACACACACACCCAAATACATA [CACACA_site708]	9.87
GTAAGAAACAGACACACACACATATAAATATAAATA [CACACA_site6515]	10.1
AAATATTTTATACTTGCACACAAAATATATTAAAAT [CACACA_site8606]	9.32
AACAAATACAGACACACACACACACCCAAAAAAAAA [CACACA_site515]	9.99
TGAAAGAACCTGATTACACACATAAATTATATATAT [CACACA_site26]	9.54
